Data: PubChem BioAssay AID1159580 (chemical genetic matrix, 2015)
Several values for one entry are separate records, joined by “and”; a condition that tells them apart may be missing. Identical values can stand only once. Hit rate of the full screen: of about 5,500 compounds, about 2,000 (36%) were called active. Roughly 18% stayed inconclusive and do not appear here. Cut-off read from the data, not from the text of the source: active = normalized growth mostly below about 0.91 (no sharp cut-off); inconclusive = no clear call, values can overlap the other calls; inactive = mostly above about 0.92. This is one part of the list.

Test: chemical genetic growth profiling, strain panel (AID 1159580);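 note: tested at 20 µM; growth read once vehicle control cultures reached saturation at 30 °C; 1 = growth at the plate median or of vehicle wells; lower values mean less growth of the strain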
Details: S. cerevisiae deletion strains, growth OD

Measured: normalized growth

CN1C(=O)CCS(=O)(=O)C1c1ccc(Cl)cc1 (stereo unspecified)
inactive: locus YAL013W, strain DEP1, hits give low values 1.01 | locus YAL021C, strain ccr4, hits give low values 0.981 | locus YAL026C, strain drs2, hits give low values 0.982 | locus YAL030W, strain snc1, hits give low values 0.992 | locus YAL040C, strain CLN3, hits give low values 1.03 | locus YBL061C, strain skt5, hits give low values 1 | locus YBR009C, strain hhf1, hits give low values 0.953 | locus YBR021W, strain FUR4, hits give low values 1.02 | locus YBR023C, strain chs3, hits give low values 0.995 | locus YBR171W, strain sec66, hits give low values 0.988 | locus YBR229C, strain ROT2, hits give low values 1.01 | locus YBR231C, strain swc5, hits give low values 0.965 | locus YBR279W, strain paf1, hits give low values 0.99 | locus YCL011C, strain gbp2, hits give low values 1.01 | locus YCL016C, strain dcc1, hits give low values 1.01 | locus YCL029C, strain bik1, hits give low values 1.02 | locus YCL061C, strain MRC1 (second series), hits give low values 0.999 | locus YCL061C, strain MRC1, hits give low values 0.99 | locus YCL069W, strain vba3, hits give low values 0.949 | locus YCR088W, strain abp1, hits give low values 0.982 | locus YDL005C, strain med2, hits give low values 0.991 | locus YDL035C, strain GPR1, hits give low values 1.02 | locus YDL040C, strain nat1, hits give low values 0.973 | locus YDL074C, strain BRE1, hits give low values 1.04 | locus YDL101C, strain DUN1, hits give low values 1.02 | locus YDL134C, strain PPH21, hits give low values 1.01 | locus YDL185W, strain tfp1, hits give low values 1.03 | locus YDL192W, strain arf1, hits give low values 1.01 | locus YDR001C, strain nth1, hits give low values 0.976 | locus YDR069C, strain doa4, hits give low values 0.971 | locus YDR101C, strain arx1, hits give low values 1.01 | locus YDR137W, strain rgp1, hits give low values 0.993 | locus YDR150W, strain NUM1, hits give low values 1.01 and 1 | locus YDR159W, strain sac3, hits give low values 0.883 | locus YDR162C, strain NBP2, hits give low values 1.02 | locus YDR195W, strain ref2 0.956 | locus YDR297W, strain sur2, hits give low values 0.983 | locus YDR318W, strain mcm21, hits give low values 1.01 | locus YDR334W, strain swr1, hits give low values 0.951 | locus YDR335W, strain msn5, hits give low values 0.972 | locus YDR363W, strain ESC2, hits give low values 1.03 | locus YDR388W, hits give low values 1.01 | locus YDR392W, strain spt3, hits give low values 0.939 | locus YDR502C, strain sam2, hits give low values 1.01 | locus YEL003W, strain gim4, hits give low values 0.982 | locus YEL037C, strain rad23, hits give low values 0.982 | locus YEL061C, strain CIN8 (second series), hits give low values 0.995 | locus YEL061C, strain CIN8, hits give low values 1.01 | locus YER002W, strain NOP16, hits give low values 1.01 | locus YER015W, strain faa2, hits give low values 0.985 | locus YER016W, strain bim1, hits give low values 1.03 | locus YER110C, hits give low values 1.01 | locus YER111C, strain swi4, hits give low values 0.996 | locus YER155C, strain BEM2 (second series), hits give low values 1 | locus YER155C, strain BEM2, hits give low values 1.01 | locus YER167W, strain BCK2, hits give low values 1.01 | locus YFR010W, strain ubp6, hits give low values 0.954 | locus YGL078C, strain dbp3, hits give low values 0.998 | locus YGL086W, strain mad1, hits give low values 1.01 | locus YGL167C, strain pmr1, hits give low values 0.963 | locus YGL173C, strain kem1, hits give low values 0.953 | locus YGL227W, strain vid30, hits give low values 0.98 | locus YGL240W, strain doc1, hits give low values 0.963 | locus YGL248W, strain PDE1, hits give low values 1.01 | locus YGL253W, strain hxk2, hits give low values 0.995 | locus YGR078C, strain PAC10, hits give low values 1.02 | locus YGR135W, strain pre9, hits give low values 1.01 | locus YGR229C, strain SMI1, hits give low values 1.03 | locus YGR252W, strain gcn5, hits give low values 1.01 | locus YHR013C, strain ard1, hits give low values 0.982 | locus YHR027C, strain rpn1, hits give low values 0.98 | locus YHR030C, strain SLT2, hits give low values 1.01 and 0.973 | locus YHR079C, strain IRE1 (second series), hits give low values 1.02 | locus YHR079C, strain IRE1, hits give low values 0.97 | locus YHR094C, strain hxt1, hits give low values 1.01 | locus YHR129C, strain ARP1, hits give low values 1.01 | locus YHR142W, strain chs7, hits give low values 0.975 | locus YHR200W, strain rpn10, hits give low values 1.01 | locus YIL066C, strain RNR3, hits give low values 1.02 | locus YIL073C, strain SPO22, hits give low values 1.05 | locus YIL125W, strain kgd1, hits give low values 1.01 | locus YIR030C, strain dcg1, hits give low values 1.01 | locus YJL092W, strain hpr5, hits give low values 0.997 | locus YJL095W, strain BCK1 (second series), hits give low values 0.977 | locus YJL095W, strain BCK1, hits give low values 1.04 and 0.994 | locus YJL115W, strain asf1, hits give low values 0.967 | locus YJL129C, strain trk1, hits give low values 0.994 | locus YJL134W, strain LCB3, hits give low values 1.01 | locus YJL154C, strain vps35, hits give low values 0.989 | locus YJL164C, strain tpk1, hits give low values 0.997 | locus YJL166W, strain qcr8, hits give low values 0.943 | locus YJL168C, strain set2, hits give low values 1.01 | locus YJL187C, strain SWE1 (second series), hits give low values 1.03 | locus YJL187C, strain SWE1, hits give low values 0.994 | locus YJR043C, strain POL32, hits give low values 1.02 | locus YJR066W, strain TOR1, hits give low values 0.885
